Common to all, as to assay: DAPPL (digital affinity profiling via proximity ligation, sequencing); 10 mM Tris-HCl pH 7.5, 50 mM NaCl, 1 mM DTT, 4% glycerol, room temperature, 30 min; GST-TFs on glutathione beads, 16-mer random dsDNA library, 0.1% formaldehyde crosslink after washing; high values mean tight binding
One experiment concerns the target T1, FEV (Homo sapiens, UniProt Q99581 1-238).
T1 sequence: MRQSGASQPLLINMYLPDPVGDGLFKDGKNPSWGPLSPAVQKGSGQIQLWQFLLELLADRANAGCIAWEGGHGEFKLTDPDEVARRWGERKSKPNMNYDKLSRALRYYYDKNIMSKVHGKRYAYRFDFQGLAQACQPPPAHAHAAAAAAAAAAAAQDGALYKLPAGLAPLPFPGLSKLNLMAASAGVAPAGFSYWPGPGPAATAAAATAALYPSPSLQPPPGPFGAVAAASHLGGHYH
The conditions noted are these: protein: recombinant; tags: N-terminal GST; dsDNA, one strand shown. Summed up: (§1)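 Binding signal is given per hexamer as its read frequency for a factor divided by its frequency in the tag-only sample. GST-fused human transcription factors were expressed in yeast, captured on glutathione beads, barcoded with DNA and pooled with that sample, then incubated with 200 nmole of a 16-mer random double-stranded DNA library in Tris/NaCl/DTT/glycerol buffer for 30 min at room temperature. The pools were then washed, crosslinked, proximity-ligated, amplified by PCR and sequenced on an Illumina NextSeq500.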

Another experiment deals with ETV5 (Homo sapiens, UniProt P41161 1-510). Particulars: protein: recombinant; tags: N-terminal GST; dsDNA, one strand shown. Summed up:
as §1

The target of a further experiment is HSF1 (Homo sapiens, UniProt Q00613 1-529). Particulars: protein: recombinant; tags: N-terminal GST; chain copies: 3; dsDNA, one strand shown. Summed up: as §1
Sequence of HSF1 (Q00613 whole entry): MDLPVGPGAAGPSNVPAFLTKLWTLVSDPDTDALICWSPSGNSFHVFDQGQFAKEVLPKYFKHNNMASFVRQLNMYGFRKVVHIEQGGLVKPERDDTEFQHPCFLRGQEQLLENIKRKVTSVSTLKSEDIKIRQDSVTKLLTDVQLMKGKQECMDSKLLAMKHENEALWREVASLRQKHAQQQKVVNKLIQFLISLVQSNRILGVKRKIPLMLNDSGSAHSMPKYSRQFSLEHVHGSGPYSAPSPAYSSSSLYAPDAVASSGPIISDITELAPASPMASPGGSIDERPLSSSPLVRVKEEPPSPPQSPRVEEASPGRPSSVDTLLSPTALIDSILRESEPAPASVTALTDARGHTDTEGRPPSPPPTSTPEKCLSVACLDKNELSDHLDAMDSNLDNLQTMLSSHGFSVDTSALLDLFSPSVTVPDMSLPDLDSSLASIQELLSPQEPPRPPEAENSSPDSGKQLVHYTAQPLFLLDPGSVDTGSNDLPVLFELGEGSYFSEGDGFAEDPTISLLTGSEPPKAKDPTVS
A further experiment deals with T2, SPIC (Homo sapiens, UniProt Q8N5J4 1-248).
T2 sequence: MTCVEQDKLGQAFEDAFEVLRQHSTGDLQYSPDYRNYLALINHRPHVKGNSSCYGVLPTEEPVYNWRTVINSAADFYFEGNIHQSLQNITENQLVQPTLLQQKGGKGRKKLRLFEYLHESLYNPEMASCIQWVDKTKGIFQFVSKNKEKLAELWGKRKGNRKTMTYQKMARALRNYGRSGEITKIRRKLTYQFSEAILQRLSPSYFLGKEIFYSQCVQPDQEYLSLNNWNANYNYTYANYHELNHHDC
The conditions noted are these: protein: recombinant; tags: N-terminal GST; dsDNA, one strand shown. Summed up:
as §1

The next experiment deals with ELF4 (Homo sapiens, UniProt Q99607 1-663). The conditions noted are these: protein: recombinant; tags: N-terminal GST; dsDNA, one strand shown. Summed up: as §1
Sequence of ELF4 (Q99607 whole entry): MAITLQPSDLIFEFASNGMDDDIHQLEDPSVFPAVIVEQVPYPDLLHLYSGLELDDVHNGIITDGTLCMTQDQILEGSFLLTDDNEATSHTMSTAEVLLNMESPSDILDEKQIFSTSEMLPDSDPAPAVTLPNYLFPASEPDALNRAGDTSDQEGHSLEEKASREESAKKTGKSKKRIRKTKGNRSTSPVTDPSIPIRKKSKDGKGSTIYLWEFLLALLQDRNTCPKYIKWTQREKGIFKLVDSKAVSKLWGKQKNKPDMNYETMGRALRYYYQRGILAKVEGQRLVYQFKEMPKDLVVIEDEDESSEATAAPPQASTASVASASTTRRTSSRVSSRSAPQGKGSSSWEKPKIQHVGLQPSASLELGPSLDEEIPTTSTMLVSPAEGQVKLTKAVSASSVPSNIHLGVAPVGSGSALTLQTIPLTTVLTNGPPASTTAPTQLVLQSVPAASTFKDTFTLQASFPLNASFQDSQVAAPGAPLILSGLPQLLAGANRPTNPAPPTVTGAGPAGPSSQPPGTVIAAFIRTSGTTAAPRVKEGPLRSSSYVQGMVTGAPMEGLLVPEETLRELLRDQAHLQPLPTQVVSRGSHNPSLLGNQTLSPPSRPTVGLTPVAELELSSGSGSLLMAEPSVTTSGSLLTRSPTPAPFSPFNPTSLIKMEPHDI
In the next experiment the target is T3, ELK4 (Homo sapiens, UniProt P28324-2 1-405).
T3 sequence: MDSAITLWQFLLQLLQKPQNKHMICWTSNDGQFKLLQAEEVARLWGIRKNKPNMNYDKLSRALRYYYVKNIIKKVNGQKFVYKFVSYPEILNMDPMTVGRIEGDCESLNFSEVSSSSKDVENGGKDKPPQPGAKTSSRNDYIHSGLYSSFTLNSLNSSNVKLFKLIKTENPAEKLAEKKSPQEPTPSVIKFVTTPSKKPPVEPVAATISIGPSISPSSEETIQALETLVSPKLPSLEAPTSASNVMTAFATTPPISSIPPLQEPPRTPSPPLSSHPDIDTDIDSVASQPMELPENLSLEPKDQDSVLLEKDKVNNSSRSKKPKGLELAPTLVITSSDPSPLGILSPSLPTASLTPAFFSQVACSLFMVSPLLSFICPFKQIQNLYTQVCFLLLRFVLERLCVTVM
The conditions noted are these: protein: recombinant; tags: N-terminal GST; dsDNA, one strand shown. Summed up:
as §1

The next experiment addresses T4, ETV2 (Homo sapiens, UniProt O00321 1-342).
T4 sequence: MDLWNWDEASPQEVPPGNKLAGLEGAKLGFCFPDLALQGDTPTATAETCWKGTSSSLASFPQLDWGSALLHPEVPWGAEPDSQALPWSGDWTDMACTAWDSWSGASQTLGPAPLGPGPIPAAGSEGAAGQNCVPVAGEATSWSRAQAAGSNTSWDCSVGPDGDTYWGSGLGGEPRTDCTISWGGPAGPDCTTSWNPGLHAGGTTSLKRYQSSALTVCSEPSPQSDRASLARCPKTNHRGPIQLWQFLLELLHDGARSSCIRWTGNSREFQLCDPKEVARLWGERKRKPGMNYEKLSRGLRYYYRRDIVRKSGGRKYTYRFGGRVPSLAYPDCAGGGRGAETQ
Particulars: protein: recombinant; tags: N-terminal GST; dsDNA, one strand shown. Summed up:
as §1

For a further experiment, the target named is T5, ELF3 (Homo sapiens, UniProt P78545 1-371).
T5 sequence: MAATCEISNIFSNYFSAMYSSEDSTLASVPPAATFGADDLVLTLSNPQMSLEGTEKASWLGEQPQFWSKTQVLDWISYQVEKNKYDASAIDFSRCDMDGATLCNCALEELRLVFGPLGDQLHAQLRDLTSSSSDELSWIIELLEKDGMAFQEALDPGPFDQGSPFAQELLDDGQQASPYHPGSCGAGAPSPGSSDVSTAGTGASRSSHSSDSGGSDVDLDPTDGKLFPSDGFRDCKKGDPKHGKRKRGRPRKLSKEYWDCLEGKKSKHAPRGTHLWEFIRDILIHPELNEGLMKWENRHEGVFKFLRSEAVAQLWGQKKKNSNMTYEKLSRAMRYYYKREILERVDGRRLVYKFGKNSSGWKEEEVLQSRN
The conditions noted are these: protein: recombinant; tags: N-terminal GST; dsDNA, one strand shown. Summed up: as §1

Another experiment has as its target CRX (Homo sapiens, UniProt O43186 1-299). The conditions noted are these: protein: recombinant; tags: N-terminal GST; dsDNA, one strand shown. Summed up: as §1
The next experiment addresses ETV1 (Homo sapiens, UniProt P50549 1-477). Particulars: protein: recombinant; tags: N-terminal GST; dsDNA, one strand shown. Summed up:
as §1

The target in another experiment is T6, ERF (Homo sapiens, UniProt P50548 1-548).
T6 sequence: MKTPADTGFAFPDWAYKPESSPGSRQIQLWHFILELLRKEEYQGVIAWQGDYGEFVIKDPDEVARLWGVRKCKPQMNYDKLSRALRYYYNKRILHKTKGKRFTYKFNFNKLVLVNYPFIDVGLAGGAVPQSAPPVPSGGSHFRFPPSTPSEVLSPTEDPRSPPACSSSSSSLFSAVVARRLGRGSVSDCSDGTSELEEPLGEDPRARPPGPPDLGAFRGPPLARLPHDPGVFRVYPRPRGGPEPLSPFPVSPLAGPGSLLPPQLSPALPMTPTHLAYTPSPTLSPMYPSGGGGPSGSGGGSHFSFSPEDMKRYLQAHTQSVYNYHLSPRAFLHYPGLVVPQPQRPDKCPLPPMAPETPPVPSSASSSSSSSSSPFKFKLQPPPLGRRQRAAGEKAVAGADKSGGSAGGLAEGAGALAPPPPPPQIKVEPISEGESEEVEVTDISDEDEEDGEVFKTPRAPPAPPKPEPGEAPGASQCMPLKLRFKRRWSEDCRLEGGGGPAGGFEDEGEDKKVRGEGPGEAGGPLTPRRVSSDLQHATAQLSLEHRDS
Particulars: protein: recombinant; tags: N-terminal GST; dsDNA, one strand shown. Summed up:
as §1

In another experiment the target is T7, ETV3L (Homo sapiens, UniProt Q6ZN32 1-361).
T7 sequence: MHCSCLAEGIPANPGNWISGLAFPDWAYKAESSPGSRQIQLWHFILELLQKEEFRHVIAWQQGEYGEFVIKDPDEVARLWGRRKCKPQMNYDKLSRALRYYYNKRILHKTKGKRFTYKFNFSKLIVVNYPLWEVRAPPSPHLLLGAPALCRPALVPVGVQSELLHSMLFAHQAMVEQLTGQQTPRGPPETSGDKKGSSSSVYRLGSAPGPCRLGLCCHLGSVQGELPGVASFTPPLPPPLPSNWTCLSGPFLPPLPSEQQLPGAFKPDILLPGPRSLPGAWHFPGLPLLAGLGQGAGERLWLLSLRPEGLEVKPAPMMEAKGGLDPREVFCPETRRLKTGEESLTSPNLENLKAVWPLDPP
The conditions noted are these: protein: recombinant; tags: N-terminal GST; dsDNA, one strand shown. Summed up: as §1

The target in the next experiment is T8, ETS2 (Homo sapiens, UniProt P15036 1-469).
T8 sequence: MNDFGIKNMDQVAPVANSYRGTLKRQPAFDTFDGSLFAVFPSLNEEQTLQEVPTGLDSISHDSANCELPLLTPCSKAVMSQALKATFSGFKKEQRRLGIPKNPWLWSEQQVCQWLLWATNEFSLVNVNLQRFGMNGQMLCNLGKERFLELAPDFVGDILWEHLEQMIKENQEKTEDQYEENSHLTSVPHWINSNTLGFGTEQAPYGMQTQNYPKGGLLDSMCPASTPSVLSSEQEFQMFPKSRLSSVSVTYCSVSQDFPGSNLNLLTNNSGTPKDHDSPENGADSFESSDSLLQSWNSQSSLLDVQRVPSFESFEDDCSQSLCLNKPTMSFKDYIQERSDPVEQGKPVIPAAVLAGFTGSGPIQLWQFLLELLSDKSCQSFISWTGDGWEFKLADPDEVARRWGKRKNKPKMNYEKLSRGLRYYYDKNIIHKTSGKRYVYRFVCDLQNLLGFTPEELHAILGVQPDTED
Particulars: protein: recombinant; tags: N-terminal GST; dsDNA, one strand shown. Summed up: as §1

In the next experiment the target is T9, SPDEF (Homo sapiens, UniProt O95238 1-335).
T9 sequence: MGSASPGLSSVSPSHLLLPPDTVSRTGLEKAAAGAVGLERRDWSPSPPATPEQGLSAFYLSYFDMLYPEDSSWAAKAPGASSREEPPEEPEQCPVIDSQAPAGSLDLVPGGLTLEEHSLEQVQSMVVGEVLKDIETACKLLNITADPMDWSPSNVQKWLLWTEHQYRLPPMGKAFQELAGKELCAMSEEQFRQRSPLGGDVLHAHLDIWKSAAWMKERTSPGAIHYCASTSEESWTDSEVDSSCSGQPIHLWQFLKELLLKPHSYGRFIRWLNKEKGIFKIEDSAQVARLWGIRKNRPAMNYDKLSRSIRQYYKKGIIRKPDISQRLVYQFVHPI
Particulars: protein: recombinant; tags: N-terminal GST; dsDNA, one strand shown. Summed up:
as §1

A further experiment has as its target T10, ETV7 (Homo sapiens, UniProt Q9Y603 1-341).
T10 sequence: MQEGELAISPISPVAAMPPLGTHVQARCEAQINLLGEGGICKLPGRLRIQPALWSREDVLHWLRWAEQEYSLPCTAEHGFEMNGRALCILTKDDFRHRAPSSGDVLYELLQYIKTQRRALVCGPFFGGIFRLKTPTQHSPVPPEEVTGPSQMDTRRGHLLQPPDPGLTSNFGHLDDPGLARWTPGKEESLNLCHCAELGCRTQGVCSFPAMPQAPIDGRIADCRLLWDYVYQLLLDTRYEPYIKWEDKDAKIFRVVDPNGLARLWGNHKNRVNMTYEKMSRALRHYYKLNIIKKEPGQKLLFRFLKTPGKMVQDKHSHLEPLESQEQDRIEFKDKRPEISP
Particulars: protein: recombinant; tags: N-terminal GST; dsDNA, one strand shown. Summed up:
as §1

A further experiment deals with T11, ELF5 (Homo sapiens, UniProt Q9UKW6-2 1-255).
T11 sequence: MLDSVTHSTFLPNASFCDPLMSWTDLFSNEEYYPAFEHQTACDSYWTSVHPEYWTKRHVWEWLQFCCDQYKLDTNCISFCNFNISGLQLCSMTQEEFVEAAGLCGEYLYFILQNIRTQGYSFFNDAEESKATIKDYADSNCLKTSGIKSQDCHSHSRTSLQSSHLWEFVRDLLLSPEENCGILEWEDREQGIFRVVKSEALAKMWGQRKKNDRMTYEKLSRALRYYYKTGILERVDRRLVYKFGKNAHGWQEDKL
The conditions noted are these: protein: recombinant; tags: N-terminal GST; dsDNA, one strand shown. Summed up:
as §1

In a further experiment the target is T12, ETV3 (Homo sapiens, UniProt P41162-2 1-143).
T12 sequence: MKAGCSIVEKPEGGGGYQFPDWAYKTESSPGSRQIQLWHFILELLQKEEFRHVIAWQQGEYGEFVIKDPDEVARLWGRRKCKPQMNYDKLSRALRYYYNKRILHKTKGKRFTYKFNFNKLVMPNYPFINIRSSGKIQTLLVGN
The conditions noted are these: protein: recombinant; tags: N-terminal GST; dsDNA, one strand shown. Summed up:
as §1

The target in another experiment is ETV6 (Homo sapiens, UniProt P41212 1-452). Particulars: protein: recombinant; tags: N-terminal GST; dsDNA, one strand shown. Summed up: as §1
Sequence of ETV6 (P41212 whole entry): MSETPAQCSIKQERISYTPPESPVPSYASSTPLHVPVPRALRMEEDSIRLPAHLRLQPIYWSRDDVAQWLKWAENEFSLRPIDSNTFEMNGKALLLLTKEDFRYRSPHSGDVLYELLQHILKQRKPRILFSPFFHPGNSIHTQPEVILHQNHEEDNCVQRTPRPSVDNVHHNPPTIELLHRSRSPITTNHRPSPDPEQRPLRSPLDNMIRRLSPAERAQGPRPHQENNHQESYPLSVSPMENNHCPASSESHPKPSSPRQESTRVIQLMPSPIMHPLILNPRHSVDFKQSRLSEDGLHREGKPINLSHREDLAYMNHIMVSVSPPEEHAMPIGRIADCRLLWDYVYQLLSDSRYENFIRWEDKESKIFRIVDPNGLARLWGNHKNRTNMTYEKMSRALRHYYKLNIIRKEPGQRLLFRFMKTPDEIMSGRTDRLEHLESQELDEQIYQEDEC

Sequence of CRX (O43186 whole entry): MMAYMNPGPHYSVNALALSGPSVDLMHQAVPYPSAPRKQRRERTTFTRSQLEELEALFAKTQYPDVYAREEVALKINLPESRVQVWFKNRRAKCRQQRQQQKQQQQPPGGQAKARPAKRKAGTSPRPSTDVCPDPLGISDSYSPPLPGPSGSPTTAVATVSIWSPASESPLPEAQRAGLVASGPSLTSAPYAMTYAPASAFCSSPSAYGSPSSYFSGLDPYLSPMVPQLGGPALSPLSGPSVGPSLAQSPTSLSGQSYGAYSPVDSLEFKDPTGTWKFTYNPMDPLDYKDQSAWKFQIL
Sequence of ETV5 (P41161 whole entry): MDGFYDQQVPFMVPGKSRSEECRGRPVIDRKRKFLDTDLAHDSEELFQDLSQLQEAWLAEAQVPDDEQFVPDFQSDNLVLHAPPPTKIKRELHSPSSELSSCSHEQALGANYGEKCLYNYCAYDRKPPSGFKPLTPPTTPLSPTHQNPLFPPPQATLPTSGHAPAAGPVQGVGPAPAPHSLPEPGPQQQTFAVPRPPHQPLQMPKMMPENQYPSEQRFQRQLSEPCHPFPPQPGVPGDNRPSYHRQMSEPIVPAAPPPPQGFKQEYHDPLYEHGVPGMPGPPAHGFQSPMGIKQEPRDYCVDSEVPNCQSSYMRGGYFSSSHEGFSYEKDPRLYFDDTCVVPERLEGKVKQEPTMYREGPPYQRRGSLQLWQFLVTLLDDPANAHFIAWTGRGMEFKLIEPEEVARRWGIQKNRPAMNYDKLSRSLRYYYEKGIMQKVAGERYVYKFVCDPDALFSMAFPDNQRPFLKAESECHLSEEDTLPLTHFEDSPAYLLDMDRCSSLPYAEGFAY
Sequence of ETV1 (P50549 whole entry): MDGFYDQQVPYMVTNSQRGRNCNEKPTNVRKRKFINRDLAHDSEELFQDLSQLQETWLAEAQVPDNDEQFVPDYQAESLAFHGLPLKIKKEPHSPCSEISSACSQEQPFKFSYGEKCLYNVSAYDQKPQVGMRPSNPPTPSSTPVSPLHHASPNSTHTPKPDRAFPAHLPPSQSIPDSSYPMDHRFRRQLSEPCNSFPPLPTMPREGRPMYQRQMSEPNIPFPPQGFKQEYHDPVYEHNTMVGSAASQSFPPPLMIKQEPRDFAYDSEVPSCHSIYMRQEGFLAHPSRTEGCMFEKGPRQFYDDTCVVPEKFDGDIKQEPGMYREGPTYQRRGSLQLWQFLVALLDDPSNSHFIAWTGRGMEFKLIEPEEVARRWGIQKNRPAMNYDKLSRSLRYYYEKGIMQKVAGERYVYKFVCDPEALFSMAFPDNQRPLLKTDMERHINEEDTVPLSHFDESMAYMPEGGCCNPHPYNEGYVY

Consider CTATAT, for which the binding signal with FEV was 1.44 fold enrichment (6-mer frequency, TF over GST control); with ETV5, 1.41 fold enrichment (6-mer frequency, TF over GST control); with HSF1, 1.23 fold enrichment (6-mer frequency, TF over GST control); in the experiment with SPIC, 1.47 fold enrichment (6-mer frequency, TF over GST control); in the experiment with ELF4, 1.41 fold enrichment (6-mer frequency, TF over GST control); in the experiment with ELK4, 1.71 fold enrichment (6-mer frequency, TF over GST control). In addition, the binding signal with ETV2 is 1.22 fold enrichment (6-mer frequency, TF over GST control); with ELF3, 1.33 fold enrichment (6-mer frequency, TF over GST control); in the experiment with CRX, 1.3 fold enrichment (6-mer frequency, TF over GST control); with ETV1, 1.39 fold enrichment (6-mer frequency, TF over GST control); with ERF, 1.48 fold enrichment (6-mer frequency, TF over GST control); with ETV3L, 1.4 fold enrichment (6-mer frequency, TF over GST control). Also, the binding signal with ETS2 was 1.54 fold enrichment (6-mer frequency, TF over GST control); in the experiment with SPDEF, 1.51 fold enrichment (6-mer frequency, TF over GST control); with ETV7, 1.41 fold enrichment (6-mer frequency, TF over GST control); with ELF5 it was 1.4 fold enrichment (6-mer frequency, TF over GST control); with ETV3, 1.5 fold enrichment (6-mer frequency, TF over GST control); with ETV6 it was 1.43 fold enrichment (6-mer frequency, TF over GST control).

For the origin of these results see PMC7862700, “An all-to-all approach to the identification of sequence-specific readers for epigenetic DNA modifications on cytosine”.
